In the library only some 7.3% were active in any assay of this set; here they are far more common.
uPA generation: qHTS for Inhibitors of Cell Surface uPA Generation. AID 540303, 2011. cell surface uPA generation assay, qHTS. Potency, µM (highest dose often 38.3 µM), inactives show top-dose activity change, negative = inhibition, most hits filed as inhibitors. 0.31% of 330,000 active; active = well fitted inhibition curve with a large enough effect; inconclusive = small, poorly fitted or top-dose-only effect; inactive = no such curve, though single readings can be large or run the other way; tested in mouse RAW 264.7 cells; also: % is scaled to controls: 0 for no effect and ±100 for the full control effect; nearly all actives have a fitted effect of over 55% in size
SMN2 splice enh: qHTS Assay for Enhancers of SMN2 Splice Variant Expression; 2.8% of 210,000 active; Potency, µM (doses to about 46.1 µM), for inactives: at the highest dose activity change, positive = activation, hits mostly activators; HEK293 SMN2-luciferase splicing reporter, luminescence, 30-36 h; also: % of control where 0% means no effect; nearly all actives have a fitted effect of over 55% in size
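qHTS luciferase splicing reporter: luminescence rises when SMN2 exon 7 is included in transfected HEK293 cells. Compound exposure lasted 30-36 h at 37C, with 4.5 mM final sodium butyrate as control, followed by a ONE-Glo read.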
ELG1 genotox: qHTS screen for small molecules that induce genotoxicity in human embryonic kidney (HEK293T) cells expressing luciferase-tagged ELG1; HEK293T ELG1-luciferase reporter, luminescence, 16 h; Potency, µM (titrated, usually from 46 µM), without a hit: at the top dose activity change, positive = activation, most hits filed as activators; 1.3% of 330,000 active; AID 504466, 2011; also: % of control where 0% means no effect; nearly all actives have a fitted effect of over 60% in size
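Luminescence read-out: rising ELG1-luciferase signal, reflecting elevated ELG1 protein under genetic stress, flags genotoxic compounds. Cells were treated for 16 hr at 37 °C before ONE-Glo detection.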
NPC1 prom act: qHTS Assay for NPC1 Promoter Activators; Huh7 NPC1 promoter luciferase reporter, 24 h; Potency, µM (doses to about 9.22 µM), for the others: at the highest dose activation, usual class: activators; 2.4% of 320,000 active; AID 485313, 2010; also: % of control where 0% means no effect; nearly all actives have a fitted effect of over 60% in size
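Huh7 cells stably carrying NPC1 promoter–luciferase, plated in Opti-MEM with 10% FBS for 2 h, were exposed to compound in DMSO for 24 h at 37 °C; luciferase reagent was added for 10 min and luminescence read.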
Rab9 prom act: qHTS Assay for Rab9 Promoter Activators. Potency, µM (titrated, usually from 9.22 µM), without a hit: top-dose activation, negative = inhibition, usual class: activators. 2.8% of 320,000 active. Huh7 Rab9 promoter-luciferase reporter, luminescence, 24 h. AID 485297, 2010; also: % of control where 0% means no effect; nearly all actives have a fitted effect of over 60% in size
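Rab9 promoter-driven luciferase in stably transfected Huh7 cells; 1500 cells/well rested 2 h, exposed to compound in DMSO for 24 h at 37 °C, 5% CO2. Luminescence read 10 min after adding luciferase reagent at ambient temperature.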
FLuc modulator: qHTS profiling assay for firefly luciferase inhibitor/activator using purifed enzyme and Km concentrations of substrates (counterscreen for miR-21 project); AID 588342, 2011; 6.9% of 360,000 active; Luciferin 4-monooxygenase (Photinus pyralis), P08659; purified FLuc, Km substrates, luminescence inhibition; Potency, µM (titrated, usually from 57.5 µM), for the others: top-dose activity change, negative = inhibition, hits mostly inhibitors;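 also: plate controls were vehicle for no effect and reference inhibitor for full effect; nearly all actives have a fitted effect of over 55% in size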
Target sequence (P08659 whole entry, looked up): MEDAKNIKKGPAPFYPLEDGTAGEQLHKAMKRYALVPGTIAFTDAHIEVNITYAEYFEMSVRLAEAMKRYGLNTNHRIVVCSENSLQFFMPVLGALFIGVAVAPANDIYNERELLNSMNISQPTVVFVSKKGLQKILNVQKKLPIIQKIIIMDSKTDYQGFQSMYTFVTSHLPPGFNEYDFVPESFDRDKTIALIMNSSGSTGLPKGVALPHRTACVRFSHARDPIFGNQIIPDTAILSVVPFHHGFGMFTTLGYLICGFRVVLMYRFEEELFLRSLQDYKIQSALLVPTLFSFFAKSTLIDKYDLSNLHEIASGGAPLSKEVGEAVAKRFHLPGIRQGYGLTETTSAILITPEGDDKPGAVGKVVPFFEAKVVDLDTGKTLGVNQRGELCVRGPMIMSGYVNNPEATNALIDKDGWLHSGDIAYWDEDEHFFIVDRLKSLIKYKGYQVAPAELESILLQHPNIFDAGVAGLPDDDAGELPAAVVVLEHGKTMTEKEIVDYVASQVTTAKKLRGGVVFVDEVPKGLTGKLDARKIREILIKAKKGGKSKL
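Purified P. pyralis luciferase, 10 nM final, with Km-level 10 uM D-luciferin and 10 uM ATP in 50 mM Tris acetate pH 7.5, 10 mM Mg acetate, 0.01% Tween-20, 0.05% BSA; 6-point qHTS titration about 60 µM downward; luminescence read.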
Numbers without * were called inactive; ? = inconclusive; . = no result given; [ ] = remark or other dose. Unless noted, calls follow the shape of the dose curve; as a rule, active = well fitted curve in the direction sought with a large enough effect; inconclusive = small, poorly fitted or top-dose-only effect, or another doubt; inactive = no such curve, though single readings can be large; an effect the other way counts as inactive or inconclusive. Potency is read from the fitted curve at half-maximal effect.

SMILES	uPA generation	SMN2 splice enh	ELG1 genotox	NPC1 prom act	Rab9 prom act	FLuc modulator
CC(C)CNC(=S)NC(=O)c1ccc(F)cc1	3%	?	?	22%	17%	30µM*
Cn1cccc1C(=O)N1CCC2(CC1)CCN(c1ccccn1)CC2	.	-46%	.	.	.	.
CN(C)c1ccc(NC(=O)c2sc(SCC(=O)Nc3ccc(Br)cc3)nc2N)cc1	-5%	-18%	9%	-3%	14%	-17%
CC(C)NC(=O)N1CC[C@@]2(CCCN(C(=O)c3csnn3)C2)C1	.	-6%	.	.	.	.
CCc1ccc(Nc2cnn(-c3nc4ccccc4s3)c(=O)c2Cl)cc1	-8%	?	6%	21%	?	12µM*
CCc1c(C(=O)NCCc2ccc(N3CCCCC3)cc2)[nH]c2ccc(Cl)cc12	.	.	.	-1%[46.1 µM]	-12%[46.1 µM]	.
Cc1cc2ncc(C(=O)Nc3ccsc3C(=O)O)c(C)n2n1	1%	-2%	?	?	?	12µM*
S=C(Nc1cccc(Cl)c1)NC1CCCCC1	1%	3%	-1%	2%	4%	?
O=C(Nc1ccccc1)c1nc2ccccc2s1	-7%	3.2µM*	2.9µM*	2.8µM*	2.5µM*	1.1µM*
O=c1nc2sc3ccccc3n2c(=O)n1-c1cccc(Cl)c1	-3%	.	4.6µM*	13%	?	-4%
COC(C[C@@H]1O[C@@H]1[C@@H](O)COCc1ccccc1)OC	-16%	.	2%	-4%	-6%	-2%
Cc1ccc(S(=O)(=O)Nc2ccc(C(=O)N3CCCC3)cc2)cc1	0%	.	0%	-1%	-2%	0%
C/C(=N\NC(=O)c1nc2ccccn2c1C)c1ccco1	.	263%	?	?	2.5µM*	?
Cc1cc2c(cc1Cl)N(C(=O)Nc1ccc(Oc3cccnc3C)nc1)CC2	.	.	.	-33%[46.1 µM]	-31%[46.1 µM]	.
COc1ccc(NC(=O)CSCC(=O)Nc2sccc2C#N)cc1	2%	.	10%	-4%	-1%	-9%
CC(C)(C)C(=O)/C=C/c1ccc(Oc2ccccc2)cc1	-12%	.	?	?	6.3µM*	6µM*
Cc1cccc(/C=C(\C(=O)C(=O)O)c2ccc3ccccc3n2)c1	9%	22µM*	15µM*	2.2µM*	2.2µM*	?
O=C(CCCCn1c(=O)c2ccccc2n(Cc2cccc(Cl)c2)c1=O)NCc1ccc2c(c1)OCO2	.	8%	.	.	.	-3%
O=C(Nc1ccc2nccnc2c1)c1cnccn1	-4%	0%	?	?	?	?
Cn1c(=O)cc(OCC(=O)NCCCN2CCN(Cc3ccccc3)CC2)c2ccccc21	5%	?	18µM*	0%	0%	2%
COc1cc(/C=N/Nc2nncc3ccccc23)cc(OC)c1OC	3%	.	?	1.6µM*	?	8.5µM*
COC(=O)c1ccc(N2NC(=O)/C(=C/c3cc(OC)c(OC)c(OC)c3)C2=O)cc1	-6%	.	12%	-1%	-1%[1.84 µM]	19µM*
COCCCN(Cc1ccco1)C(=O)c1cc2c(s1)-c1ccccc1OC2	.	-18%	.	.	.	?
O=c1c2ccccc2sc2ccc(C#CC3(O)CCCCC3)cc12	2.5µM*	.	.	.	.	.
CCCOc1ccc(C(=O)Nc2ccc(S(=O)(=O)Nc3cc(C)nc(C)n3)cc2)cc1	-5%	.	-4%	1%	-1%	15µM*
SMILES	uPA generation	SMN2 splice enh	ELG1 genotox	NPC1 prom act	Rab9 prom act	FLuc modulator
COc1ccccc1C(=O)NCC(=O)NC(C)CCc1ccccc1 (configuration not stated)	10%	.	8%	2%	-7%	3µM*
CC(=O)Nc1cccc(NC(=O)c2ccc(Br)cc2)c1	-6%	17%	5%	19%	?	24µM*
CCCn1c(SCc2ccon2)nc2ccccc2c1=O	-4%	-10%	5%	0%	-4%	-2%
Cn1cc(C(=O)N/N=C/C(Br)=C\c2ccccc2)ccc1=O	-6%	15%	14%	-7%	11%	?
O=C(c1nc2ccccc2s1)N1CCN(c2ccccn2)CC1	-11%	-12%	?	23%	29%	?
CCNc1nc(NCC)nc(N/N=C/c2ccc(N(C)C)cc2)n1	-1%	4%	-1%	2%	-3%	?
Cn1sc(NC(=O)c2cccc(Cl)c2)nc1=O	0%	17%	13%	?	24%	19µM*
CC(=O)Nc1nonc1-c1nnc(SCC(=O)Nc2cc(C)cc(C)c2)n1C	.	.	.	.	.	-2%
CC1CCN(C(=O)Cn2cc(SCC(=O)Nc3ccccc3C(F)(F)F)c3ccccc32)CC1	.	.	.	.	.	-13%
COc1cn(-c2ccccc2)nc1C(=O)Nc1ccc(C)cc1	2%	.	-7%	?	?	8.5µM*
COc1ccc2nc(NC(=O)CSC3=NCCS3)sc2c1	-4%	-7%	-1%	?	?	17µM*
N#C/C(=C\c1ccc2c(c1)OCCO2)C(=O)NC1CCCCC1	-2%	.	?	-3%	5%	4.8µM*
CCOc1ccc(NC(=O)Cn2cc(C(=O)c3ccc(OC)cc3)c(=O)c3cc4c(cc32)OCO4)cc1	.	-10%	.	.	.	-1%
COc1ccc(NS(=O)(=O)c2ccc3c(c2)CCN3C(=O)CCC(=O)O)cc1Cl	.	6%	.	.	.	-12%
COCCn1c(C)cc(C(=O)COC(=O)c2cccnc2SC)c1C	-7%	.	?	.	.	.
COc1ccc(OCC(=O)c2c[nH]c3ccccc23)cc1	0%	26%	18%	?	?	3.8µM*
Cc1cc(C(=O)CSc2nnc(-c3ccc(OC(F)F)cc3)o2)c(C)n1Cc1cccs1	4%	12%	0%	-4%	-3%	0%
COc1cccc(NC(=O)Nc2ccc(Br)cn2)c1	1%	.	?	?	3.2µM*	?
Cc1cc(C)cc(NC(=O)c2cc(S(=O)(=O)N3CCCCC3)c[nH]2)c1	.	.	.	.	.	-4%
COc1ccc(CNc2ncnc3c2[nH]c2cc(OC)c(OC)cc23)cc1	7%	.	10%	-3%	-4%	24µM*
CC(=O)c1ccccc1[N+](=O)[O-]	.	2%	.	.	.	.
Cc1[nH]nc(N=CC2=C(O)CC(C)(C)CC2=O)c1-c1ccc(Cl)cc1	-2%	-7%	-4%	0%	-2%	17µM*
CCc1cccc(CC)c1NC(=O)Cn1nnc2sc(-c3ccccc3)cc2c1=O	.	0%	.	.	.	-7%
COc1ccccc1-c1nc(-c2ccc(Br)o2)no1	-23%	?	?	3.5µM*	0.89µM*	1.9µM*
COc1cc(NC(=S)N2CCN(C(=O)C3CCCO3)CC2)c(OC)cc1Cl (configuration not stated)	3%	3%	2%	-1%	3%	3%
